According to PubChem BioAssay AID382 (SGCOxCompounds, 2006):
Activity calls are given as the source filed them. No rule for the calls is given here.

Target: Dual specificity protein kinase CLK1 (Homo sapiens) (UniProt P49759)
Test: ligand-induced CLK1 melting temperature shift – biophysical, recombinant human kinase, DSF (AID 382)
Conditions: Recombinant CLK1, thermal shift (DSF), buffer 10 mM HEPES, stronger effect = higher value
[1] = at 10 µM, protein 2 µM, NaCl 150 mM, with 50 mM Arg/Glu
[2] = at 10 µM, protein 2 µM, pH 7.5, NaCl 150 mM, with 50 mM Arg/Glu
[3] = at 10 µM, protein 2 µM, NaCl 150 mM
[4] = measured here: replicate experiment 2, at 10 µM, run 2, protein 2 µM, NaCl 150 mM
[5] = at 10 µM, protein 2 µM, pH 7.5, NaCl 150 mM, with 50 µM L-Arg/L-Glu (1:1)

Chain of Dual specificity protein kinase CLK1 (Homo sapiens) (P49759 whole entry, looked up): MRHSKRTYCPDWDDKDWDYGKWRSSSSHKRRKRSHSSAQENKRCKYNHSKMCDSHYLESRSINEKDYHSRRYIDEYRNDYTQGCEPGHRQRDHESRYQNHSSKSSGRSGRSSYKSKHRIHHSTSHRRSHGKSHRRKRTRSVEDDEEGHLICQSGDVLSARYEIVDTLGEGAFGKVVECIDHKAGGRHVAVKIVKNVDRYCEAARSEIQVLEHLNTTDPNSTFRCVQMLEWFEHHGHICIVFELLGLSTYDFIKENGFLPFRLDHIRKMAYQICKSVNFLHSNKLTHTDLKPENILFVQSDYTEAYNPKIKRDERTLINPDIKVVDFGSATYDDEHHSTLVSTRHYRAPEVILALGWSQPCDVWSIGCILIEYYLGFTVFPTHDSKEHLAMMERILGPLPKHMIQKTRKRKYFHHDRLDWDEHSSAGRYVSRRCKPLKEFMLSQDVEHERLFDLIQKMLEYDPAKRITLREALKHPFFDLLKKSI

Structure (SMILES): Clc1cccc(Nc2ccn3ncc(-c4ccc5c(c4)OCO5)c3n2)c1
- Tm shift [1]: 6.85 Celsius (active)

Structure (SMILES): Nc1nc(Nc2ccc(S(N)(=O)=O)cc2)nn1C(=S)Nc1c(F)cccc1F
- Tm shift [1]: 11.8 Celsius (active)

Structure (SMILES): Cn1cc(/C=C2\C(=O)Nc3ccc(S(N)(=O)=O)cc32)c2ccccc21
- Tm shift [2]: 3.6 Celsius (active)

Structure (SMILES): CC(C)(C)c1nc2c3cc[nH]c(=O)c3c3cc(F)ccc3c2[nH]1
- Tm shift [2]: 3.6 Celsius (active)

Structure (SMILES): NC(=O)c1ccc(-c2nc(-c3ccc4c(c3)OCCO4)c(-c3ccccn3)[nH]2)cc1
- Tm shift [2]: 6.3 Celsius (active)

Structure (SMILES): CC1N=C2SC=CN2C(=O)C1CCN1CCC(=C(c2ccccc2)c2ccc(F)cc2)CC1 (stereo unspecified)
- Tm shift [3]: 6.74 Celsius (active)
- Tm shift [4]: 3.6 Celsius

Structure (SMILES): COc1cc(/C=C/C(=O)CC(=O)/C=C/c2ccc(O)c(OC)c2)ccc1O
- Tm shift [3]: 9.16 Celsius (active)

Structure (SMILES): Fc1cccc(-c2cnc3ccc(NC4CCOCC4)nn23)c1
- Tm shift [5]: 4.5 Celsius (active)

Structure (SMILES): CC(C)[C@@H](CO)Nc1ccc2ncc(-c3cccc(OC(F)(F)F)c3)n2n1
- Tm shift [5]: 4.6 Celsius (active)

Structure (SMILES): O=c1c(-c2ccc(O)cc2)coc2cc(O)cc(O)c12
- Tm shift [3]: 3.77 Celsius (active)

Structure (SMILES): COC(=O)c1cnc2oc3ccc(O)cc3c2c1-c1ccccc1
- Tm shift [3]: 6.11 Celsius (active)
- Tm shift [4]: 3.9 Celsius

Structure (SMILES): O=c1[nH]c(O)c2c1c1c3ccccc3nc1n1cncc21
- Tm shift [5]: 4.5 Celsius (active)

Structure (SMILES): CCC(CO)Nc1ccc2ncc(-c3ccc(F)c(Cl)c3)n2n1 (stereo unspecified)
- Tm shift [1]: 5.64 Celsius (active)

Structure (SMILES): CN(C)S(O)(O)c1ccc2c(c1)/C(=C/c1cc3c([nH]1)CCCC3)C(=O)N2
- Tm shift [2]: 4.8 Celsius (active)
